# Source: PubChem BioAssay (NCI)
# This is part of a sample that, as a whole, favours compounds with a hit. Of some 83,000 tested, about 20% had one in any assay.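 Compound tested at a single concentration for 48 hours in 96-well plates; a percent growth value below 10 was scored as active.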 A number with no mark means an inactive call. The source made the active and inactive calls.
# What was measured:
# Test in all cases: NCI-60 one-dose screen, 48 h (100 = growth as untreated, 0 = no growth, -100 = all killed)
# Settings in all cases: 10 µM unless noted
# NCI-H23 lung = test system: NCI-H23 lung
# NCI-H226 lung = test system: NCI-H226 lung
# NCI-H322M lung = test system: NCI-H322M lung
# HOP-62 NSCLC = test system: HOP-62 NSCLC
# NCI-H460 lung = test system: NCI-H460 lung
# HOP-92 NSCLC = test system: HOP-92 NSCLC
# NCI-H522 lung = test system: NCI-H522 lung
# A549/ATCC NSCLC = test system: A549/ATCC NSCLC
# 786-0 renal = test system: 786-0 renal
# COLO 205 colon = test system: COLO 205 colon
# DU-145 prostate = test system: DU-145 prostate
# K-562 leukemia = test system: K-562 leukemia
# MALME-3M melanoma = test system: MALME-3M melanoma
# MDA-MB-231 breast = test system: MDA-MB-231 breast
# RXF 393 renal = test system: RXF 393 renal
# SF-268 CNS = test system: SF-268 CNS
# SF-295 CNS = test system: SF-295 CNS
# SF-539 CNS = test system: SF-539 CNS
# UACC-257 melanoma = test system: UACC-257 melanoma
# M14 melanoma = test system: M14 melanoma
Compound,growth (NCI-H23 lung),growth (NCI-H226 lung),growth (NCI-H322M lung),growth (HOP-62 NSCLC),growth (NCI-H460 lung),growth (HOP-92 NSCLC),growth (NCI-H522 lung),growth (A549/ATCC NSCLC),growth (786-0 renal),growth (COLO 205 colon),growth (DU-145 prostate),growth (K-562 leukemia),growth (MALME-3M melanoma),growth (MDA-MB-231 breast),growth (RXF 393 renal),growth (SF-268 CNS),growth (SF-295 CNS),growth (SF-539 CNS),growth (UACC-257 melanoma),growth (M14 melanoma)
CC(=O)O[C@H]1CC[C@]2(C)[C@H]3C(=O)C=C4[C@@H]5C[C@](C)(C(=O)N6CCCNCC6)CC[C@]5(C)CC[C@@]4(C)[C@]3(C)CC[C@H]2C1(C)C,40.1%,76.6%,19.8%,-50.4% (active),-83.8% (active),31.1%,30%,-52.8% (active),-71.9% (active),-87.7% (active),4.85% (active),-11.3% (active),-71.7% (active),-84.6% (active),-89.4% (active),69.6%,60.2%,-92.9% (active),75.7%,6.84% (active)
Cc1cc(N2CCCCC2)nc(N(CCNc2ccnc3cc(Cl)ccc23)Cc2ccco2)n1,9.31% (active),80.1%,68.9%,24.3%,8.11% (active),52%,19.1%,36.6%,23.4%,-13.7% (active),46.4%,2.04% (active),40.2%,32.9%,33.3%,60.7%,48.7%,30.7%,88%,9.4% (active)
CC(=O)OC[C@]12CC[C@@H](/C(C)=N/O)[C@@H]1[C@H]1CC[C@@H]3[C@@]4(C)CCCNC(C)(C)[C@@H]4CC[C@@]3(C)[C@]1(C)CC2,86.2%,88.5%,90.7%,85.2%,84.5%,66.9%,83.8%,64.6%,73.5%,75.8%,77.3%,41.3%,89.2%,82.7%,71.2%,62.8%,84.5%,79.5%,81.4%,78.1%
C#CCN=C[C@]12CC[C@@H](C(=C)C)[C@@H]1[C@H]1CC[C@@H]3[C@@]4(C)CCC(=O)C(C)(C)[C@@H]4CC[C@@]3(C)[C@]1(C)CC2,50.5%,73.2%,103%,88.8%,70.8%,65.4%,51%,46.1%,74.9%,65.8%,67.9%,28.1%,81.8%,83.8%,80.3%,71.3%,68.5%,80.2%,55.6%,63.1%
Cc1ccc(-c2ccc(/C=C(\C#N)c3nc(-c4ccco4)cs3)o2)cc1,95%,92.7%,90.2%,97.5%,99.3%,100%,96.4%,103%,106%,99.1%,108%,95%,109%,93%,136%,107%,96.6%,103%,113%,93.7%
CCCCCCCCNc1cccc2c1C(=O)c1ccccc1C2=O,102%,96.5%,101%,115%,101%,109%,81.3%,91.7%,104%,116%,112%,97.2%,108%,96.1%,100%,94.9%,112%,121%,98.2%,107%
